Laboratory results as given in PubChem BioAssay (NCI).
About 83,000 compounds went through this panel and 20% of them were active in at least one assay; those are over-represented in the sample as a whole.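 Testing used 96-well plates and a 48-hour single-concentration exposure. Example: -40 means 40% of the starting cells died.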 Active and inactive are the calls of the source. The calls were made as follows: active = growth percent below 10; inactive = the rest.

tested on: HCT-15 colon; assay: NCI-60 one-dose screen, 48 h (100 = growth as untreated, 0 = no growth, -100 = all killed); settings: 10 µM unless noted

Structure (SMILES)	growth
C#CCOc1cccc(Nc2ncnc3ccc(NC(=O)CCl)cc23)c1	-41.6% (active)
Cc1ccc(C(C(N)=O)C(C(N)=O)c2ccccc2)cc1 (stereo not given)	110% (inactive)
COc1cc2c(c(OC)c1OC)-c1ccc(OC)c(=O)cc1[C@@H](NC(=O)CCl)CC2	7.81% (active)
CCOc1ccc(NC(=O)CSc2oc(-c3ccccc3)nc2S(=O)(=O)c2ccc(F)cc2)cc1	77% (inactive)
N#CC1=C(N)Oc2c(sc3c(F)cccc23)C1c1ccc(F)cc1 (stereo not given)	26% (inactive)
Clc1ccc(Nc2nnc(COc3ccccc3)c3ccccc23)cc1	4.45% (active)
Cc1ccc(C2=Nc3c(N)ncnc3NC(c3ccc4c(c3)OCO4)C2)cc1 (stereo not given)	34.6% (inactive)
Cc1cc(Cl)ccc1NC(=O)c1cc2ccccc2cc1O	13.2% (inactive)
CC(C)n1cnc2c(=S)nc[nH]c21	102% (inactive)
CCOC(=O)CNP(=O)(OC[C@@H](Cc1ccccc1)NC(=O)c1cc2ccccc2s1)Oc1ccccc1 (stereo not given in full)	43.5% (inactive)
Brc1ccc2[nH]cc(-c3nonc3-c3c[nH]c4ccccc34)c2c1	19.5% (inactive)
CN(C)CCCC1(c2ccc(F)cc2)OCc2cc(-c3cccc4[nH]ccc34)ccc21 (stereo not given)	7.57% (active)
C1=C(N2CCCC2)CCC1	104% (inactive)
COc1ccc(C(=S)N2CCN(c3ccccc3Cl)CC2)cc1OC	95.2% (inactive)
Cc1cc(=O)[nH]c2c(C#N)cnn12	107% (inactive)
CCCCCOc1ccc(C(=O)/C(Br)=C/C(=O)O)cc1	89.1% (inactive)
COc1cc(-c2nc(SCCC(C)C)nc(Nc3ccccc3Cl)c2C#N)cc(OC)c1OC	93% (inactive)
CCN(C(=O)N1CCN(c2cc3c(cc2F)c(=O)c(C(=O)O)cn3C2CC2)CC1)c1nc(-c2ccc(Cl)cc2)cs1	10.2% (inactive)
Fc1ccc2[nH]cc(-c3nonc3-c3c[nH]c4ccc(Br)cc34)c2c1	9.29% (active)
N#Cc1cccc(F)c1	97.8% (inactive)

Structure (SMILES)	growth
Cc1cnc(C(=O)NNc2nc3sc4c(c3c(=O)n2C)C(C)CCC4)cn1 (stereo not given)	15.9% (inactive)
O=C(O)[C@@H]1c2ccccc2-c2ccccc2[C@H]1C(=O)O	101% (inactive)
CN[C@]12CC3(C=CC(=O)C=C3)O[C@@]1(Cc1ccc(OC)cc1)N(C)C(=O)N2	4.25% (active)
Cc1ccccc1/C=C1\CN(C(=O)OC(C)(C)C)C/C(=C\c2ccccc2C)C1=O	1.66% (active)
CCc1n(Cc2ccc3ccccc3c2)cc[n+]1Cc1ccc2ccccc2c1	70.1% (inactive)
CCCCCCCCn1ccc2cc(NC(=O)CN3CCN(c4nc(C)cc(Cl)n4)CC3)ccc21	77.1% (inactive)
COc1ccc(-c2nc3c(c(-c4ccccc4)nn3-c3ccccc3)c(-c3ccc(N4CCOCC4)cc3)c2C#N)cc1	91.4% (inactive)
CCC(=C(c1ccc(OCCN2CCCC2)cc1)c1ccc(OCCN2CCCC2)cc1)c1ccc(Cl)cc1	-70.5% (active)
CCOC(=O)Cn1c(O)c(N=Nc2ccc(S(N)(=O)=O)cc2)c2cc(Br)ccc21	85.4% (inactive)
C=C1C(=O)O[C@H]2[C@H]1CC/C(COC(=O)CCSCCC(=O)OC/C1=C/CC[C@@]3(C)O[C@H]3[C@H]3OC(=O)C(=C)[C@@H]3CC1)=C\CC[C@@]1(C)O[C@@H]21	-6.34% (active)
COC(C(=O)[C@@H](O)[C@@H](C)O)[C@@H]1Cc2cc3cc(O[C@H]4C[C@@H](O[C@H]5C[C@@H](O)[C@H](O)C(C)O5)[C@H](O)C(C)O4)c(C)c(O)c3c(O)c2C(=O)[C@H]1O[C@H]1C[C@@H](O[C@H]2C[C@@H](O[C@H]3C[C@@H](O)[C@H](OC)C(C)O3)[C@@H](O)C(C)O2)[C@H](O)C(C)O1 (stereo not given in full)	8.46% (active)
COC(=O)CNC(=O)[C@H](Cc1ccccc1)NCc1ccncc1	101% (inactive)
O=C(O)c1[nH]c(=O)[nH]c(=O)c1[N+](=O)[O-]	98.8% (inactive)
Cc1nnc(NC(=O)c2nc(S(=O)(=O)Cc3ccc(F)cc3)ncc2Cl)s1	11.1% (inactive)
O=C1Nc2ccc(Br)cc2/C1=N/c1n[nH]c(=S)s1	99.1% (inactive)
N#CC1=C(c2ccc(Cl)cc2)Nc2c(c(-c3ccc(Cl)cc3)nn2-c2ccccc2)C12C(=O)Nc1ccc(Cl)cc12 (stereo not given)	18.4% (inactive)
O=C1CNC(c2ccccc2)C(c2ccccc2)N1 (stereo not given)	104% (inactive)
CN1CCN(Cc2ccc3c(NNC(=O)c4ccccc4)nc4cc(F)ccc4n23)CC1	33.8% (inactive)
CC(C)=NNc1ccccn1	27.9% (inactive)
Cc1ccc(/C=N/Nc2nc(Nc3ccccc3)nc(-n3nc(C)cc3C)n2)cc1	25.2% (inactive)

tested on: HT29 colon; assay: as above; settings: 10 µM unless noted

Structure (SMILES)	growth
C#CCOc1cccc(Nc2ncnc3ccc(NC(=O)CCl)cc23)c1	-78.6% (active)
Cc1ccc(C(C(N)=O)C(C(N)=O)c2ccccc2)cc1 (stereo not given)	109% (inactive)
COc1cc2c(c(OC)c1OC)-c1ccc(OC)c(=O)cc1[C@@H](NC(=O)CCl)CC2	4.97% (active)
CCOc1ccc(NC(=O)CSc2oc(-c3ccccc3)nc2S(=O)(=O)c2ccc(F)cc2)cc1	73.7% (inactive)
N#CC1=C(N)Oc2c(sc3c(F)cccc23)C1c1ccc(F)cc1 (stereo not given)	6.86% (active)
Clc1ccc(Nc2nnc(COc3ccccc3)c3ccccc23)cc1	1.32% (active)
Cc1ccc(C2=Nc3c(N)ncnc3NC(c3ccc4c(c3)OCO4)C2)cc1 (stereo not given)	14.1% (inactive)
Cc1cc(Cl)ccc1NC(=O)c1cc2ccccc2cc1O	80.5% (inactive)
CC(C)n1cnc2c(=S)nc[nH]c21	118% (inactive)
CCOC(=O)CNP(=O)(OC[C@@H](Cc1ccccc1)NC(=O)c1cc2ccccc2s1)Oc1ccccc1 (stereo not given in full)	57.2% (inactive)
Brc1ccc2[nH]cc(-c3nonc3-c3c[nH]c4ccccc34)c2c1	11.2% (inactive)
CN(C)CCCC1(c2ccc(F)cc2)OCc2cc(-c3cccc4[nH]ccc34)ccc21 (stereo not given)	-31.3% (active)
C1=C(N2CCCC2)CCC1	103% (inactive)
COc1ccc(C(=S)N2CCN(c3ccccc3Cl)CC2)cc1OC	102% (inactive)
Cc1cc(=O)[nH]c2c(C#N)cnn12	104% (inactive)
CCCCCOc1ccc(C(=O)/C(Br)=C/C(=O)O)cc1	105% (inactive)
COc1cc(-c2nc(SCCC(C)C)nc(Nc3ccccc3Cl)c2C#N)cc(OC)c1OC	89.1% (inactive)
CCN(C(=O)N1CCN(c2cc3c(cc2F)c(=O)c(C(=O)O)cn3C2CC2)CC1)c1nc(-c2ccc(Cl)cc2)cs1	5.63% (active)
Fc1ccc2[nH]cc(-c3nonc3-c3c[nH]c4ccc(Br)cc34)c2c1	-51.8% (active)
N#Cc1cccc(F)c1	104% (inactive)

Structure (SMILES)	growth
Cc1cnc(C(=O)NNc2nc3sc4c(c3c(=O)n2C)C(C)CCC4)cn1 (stereo not given)	-2.88% (active)
O=C(O)[C@@H]1c2ccccc2-c2ccccc2[C@H]1C(=O)O	102% (inactive)
CN[C@]12CC3(C=CC(=O)C=C3)O[C@@]1(Cc1ccc(OC)cc1)N(C)C(=O)N2	7.83% (active)
Cc1ccccc1/C=C1\CN(C(=O)OC(C)(C)C)C/C(=C\c2ccccc2C)C1=O	-26.4% (active)
CCc1n(Cc2ccc3ccccc3c2)cc[n+]1Cc1ccc2ccccc2c1	-32.2% (active)
CCCCCCCCn1ccc2cc(NC(=O)CN3CCN(c4nc(C)cc(Cl)n4)CC3)ccc21	65.3% (inactive)
COc1ccc(-c2nc3c(c(-c4ccccc4)nn3-c3ccccc3)c(-c3ccc(N4CCOCC4)cc3)c2C#N)cc1	105% (inactive)
CCC(=C(c1ccc(OCCN2CCCC2)cc1)c1ccc(OCCN2CCCC2)cc1)c1ccc(Cl)cc1	-49.9% (active)
CCOC(=O)Cn1c(O)c(N=Nc2ccc(S(N)(=O)=O)cc2)c2cc(Br)ccc21	63.7% (inactive)
C=C1C(=O)O[C@H]2[C@H]1CC/C(COC(=O)CCSCCC(=O)OC/C1=C/CC[C@@]3(C)O[C@H]3[C@H]3OC(=O)C(=C)[C@@H]3CC1)=C\CC[C@@]1(C)O[C@@H]21	-9.93% (active)
COC(C(=O)[C@@H](O)[C@@H](C)O)[C@@H]1Cc2cc3cc(O[C@H]4C[C@@H](O[C@H]5C[C@@H](O)[C@H](O)C(C)O5)[C@H](O)C(C)O4)c(C)c(O)c3c(O)c2C(=O)[C@H]1O[C@H]1C[C@@H](O[C@H]2C[C@@H](O[C@H]3C[C@@H](O)[C@H](OC)C(C)O3)[C@@H](O)C(C)O2)[C@H](O)C(C)O1 (stereo not given in full)	-13.6% (active)
COC(=O)CNC(=O)[C@H](Cc1ccccc1)NCc1ccncc1	86.6% (inactive)
O=C(O)c1[nH]c(=O)[nH]c(=O)c1[N+](=O)[O-]	129% (inactive)
Cc1nnc(NC(=O)c2nc(S(=O)(=O)Cc3ccc(F)cc3)ncc2Cl)s1	23.8% (inactive)
O=C1Nc2ccc(Br)cc2/C1=N/c1n[nH]c(=S)s1	104% (inactive)
N#CC1=C(c2ccc(Cl)cc2)Nc2c(c(-c3ccc(Cl)cc3)nn2-c2ccccc2)C12C(=O)Nc1ccc(Cl)cc12 (stereo not given)	32.4% (inactive)
O=C1CNC(c2ccccc2)C(c2ccccc2)N1 (stereo not given)	85.2% (inactive)
CN1CCN(Cc2ccc3c(NNC(=O)c4ccccc4)nc4cc(F)ccc4n23)CC1	30.7% (inactive)
CC(C)=NNc1ccccn1	27.4% (inactive)
Cc1ccc(/C=N/Nc2nc(Nc3ccccc3)nc(-n3nc(C)cc3C)n2)cc1	32.7% (inactive)
